Measured values from the supplement of paper PMC6555819.

How the values were obtained:
Assay in all cases: PBM binding z-score (relative to random genomic background probes); higher = stronger binding; sequences stand for … in GC…GCGATTGACAGCGTAGAATGAAGG
[1] = test system: FXR:RXRa (NR concentration 270 nM, RXRa partner concentration 90 nM)
Method in brief: (§1)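 Antibodies against each partner of ligand-free nuclear receptor dimers (one per run) detected binding on custom Agilent 4×180K protein-binding microarrays after 1 h incubation. The double-stranded probes had 34-nt variable regions carrying direct-repeat seeds, single-nucleotide variants, half-site ablations and random human genomic background sequences. Binding z-scores, from regression-normalized fluorescence, use the random background probes as reference.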

[2] = test system: LXRa:RXRa (NR concentration 270 nM, RXRa partner concentration 90 nM)
Method in brief: as §1

[3] = test system: LXRa homodimer (NR concentration 270 nM)
Method in brief: as §1

[4] = test system: LXRb:RXRa (NR concentration 270 nM, RXRa partner concentration 90 nM)
Method in brief: as §1

[5] = test system: LXRb homodimer (NR concentration 270 nM)
Method in brief: as §1

[6] = test system: PPARa:RXRa (NR concentration 270 nM, RXRa partner concentration 90 nM)
Method in brief: as §1

[7] = test system: PPARg:RXRa (NR concentration 180 nM, RXRa partner concentration 90 nM)
Method in brief: as §1

[8] = test system: PPARg:RXRa 270nM:90nM, anti-RXR (NR concentration 270 nM, RXRa partner concentration 90 nM)
Method in brief: as §1

[9] = test system: PPARg:RXRa 30nM:10nM, anti-RXR (NR concentration 30 nM, RXRa partner concentration 10 nM)
Method in brief: as §1

[10] = test system: PPARg:RXRa 90nM:30nM, anti-RXR (NR concentration 90 nM, RXRa partner concentration 30 nM)
Method in brief: as §1

[11] = test system: PPARg:RXRa DBDmut IVT, anti-RXR (DBD mutation: RXRa K156A/R161A, NR concentration 270 nM, RXRa partner concentration 90 nM)
Method in brief: as §1

[12] = test system: PPARg:RXRa IVT, anti-PPARg (NR concentration 270 nM, RXRa partner concentration 90 nM)
Method in brief: as §1

[13] = test system: PPARg DBDmut:RXRa IVT, anti-PPARg (DBD mutation: PPARg1 K132A/R137A, NR concentration 270 nM, RXRa partner concentration 90 nM)
Method in brief: as §1

[14] = test system: PPARg DBDmut IVT, anti-PPARg (DBD mutation: PPARg1 K132A/R137A, NR concentration 270 nM)
Method in brief: as §1

[15] = test system: PPARg homodimer (NR concentration 180 nM)
Method in brief: as §1

[16] = test system: PXR:RXRa (NR concentration 270 nM, RXRa partner concentration 90 nM)
Method in brief: as §1

[17] = test system: PXR homodimer (NR concentration 270 nM)
Method in brief: as §1

[18] = test system: RARa:RXR (NR concentration 270 nM, RXRa partner concentration 90 nM)
Method in brief: as §1

[19] = test system: RARa homodimer (NR concentration 270 nM)
Method in brief: as §1

[20] = test system: RARb:RXRa (NR concentration 270 nM, RXRa partner concentration 90 nM)
Method in brief: as §1

Sequence	PBM binding z-score [1]	PBM binding z-score [2]	PBM binding z-score [3]	PBM binding z-score [4]	PBM binding z-score [5]	PBM binding z-score [6]	PBM binding z-score [7]	PBM binding z-score [8]	PBM binding z-score [9]	PBM binding z-score [10]	PBM binding z-score [11]	PBM binding z-score [12]	PBM binding z-score [13]	PBM binding z-score [14]	PBM binding z-score [15]	PBM binding z-score [16]	PBM binding z-score [17]	PBM binding z-score [18]	PBM binding z-score [19]	PBM binding z-score [20]
ACTAGCAGGCCAAGTTTCGGTCACTCAAACAAAG	-0.253	-0.249	0.38	-0.133	-0.471	-0.0764	-0.26	-0.531	-0.703	-0.73	0.73	0.753	-0.762	-0.738	-0.0877	-0.355	-0.0865	0.0207	-0.205	1.56
ACTAGTTGGTGAGCTGAGGTCACACACAATTCGG	2.78	2.49	1.5	2.85	0.277	3.35	1.49	2.09	0.341	1.3	0.913	1.97	0.121	0.0784	2.24	4.76	1.9	4.65	0.439	2.98
GCTATTAGTTGAAAGGGCAACCGTATGATTCTCG	0.693	0.878	0.327	1.1	-0.2	2.2	2.64	4.69	2.25	4.37	0.503	1.17	0.375	0.271	1.91	1	0.322	1.49	0.819	2.11
GCTGCTAGGTTAGGTTGGTCAGCTAACGGGTACG	-0.39	-0.356	-0.358	-0.526	-0.743	-0.376	-0.306	-0.464	-0.769	-0.625	1	0.292	-1.46	-0.928	-0.465	-0.364	-0.359	-0.327	-0.345	0.767
GGAACCAGGGCAAGTTGATAGCAGAGTTTGATGG	1.5	0.969	0.225	0.866	0.488	1.54	1.17	0.853	-0.119	0.257	4.63	3.75	0.246	1.22	1.02	0.554	0.742	0.217	0.68	2.26
TCTAGTTGGTCACGGAGGTCATACACGACGGGTA	3.53	3.79	3.37	3.52	0.955	3.92	3.08	3.93	3.65	3.86	2.41	3.69	1.98	1.06	2.96	4.57	2.33	4.38	1.78	3.59
GCTTACGGGTCAGAGGTTATAGCATGAATAGAAT	5.2	3.46	0.404	3.77	0.261	5.92	9.08	7.82	6.2	8.57	2.54	4.73	0.344	0.535	2.65	3.89	0.491	5.92	0.521	3.58
ATTCCAAGGTGATCGTGAGGTCGTTGATACTAAC	2.16	1.56	0.734	1.23	0.167	1.52	0.194	0.382	0.172	0.122	0.951	1.47	0.731	0.342	0.792	3.26	1.64	2.55	0.906	1.33
CCGTACGGGTCACGAGGTTATAGCACGACGAGCG	6.63	4.94	0.31	4.08	-0.283	5.88	6.72	6.37	2.37	4.99	2.29	3.93	0.613	-0.38	2.82	4.73	-0.215	6.42	1.17	4.48
TCTTGCAGATCAAAGGTTAAGAAAGCCGAAGCCT	1.5	1.61	-0.333	1.79	-0.606	4.12	5.83	6.41	5.71	6.62	0.914	2.37	0.0487	-1.09	0.464	1.72	-0.464	2.7	-0.444	1.7
GCAGACAGGTGAAACGCAAGTAACTCAGGGTGGC	-0.454	-0.128	-0.469	-0.359	-0.954	0.613	0.63	-0.0352	-0.456	-0.429	0.725	0.495	-0.728	-0.714	-0.578	-0.359	-0.754	-0.0735	-0.461	0.562
TCTTGTAGATCAATAGAGGTTAAGTAAGTGCGCT	1.18	3.63	0.745	1.96	-0.0782	2.03	0.0612	1.68	2.63	2.16	1.78	1.22	0.705	0.692	0.3	3.96	0.52	2	0.239	0.993
ACTTACGGGTCAACGAGGTTACAGCACGCGTATA	7.13	5.03	0.828	4.72	0.537	6	5.8	5.86	2.49	4.5	3.63	4.61	3.52	1.44	2.75	5.25	2.74	5.23	1.58	4.44
